# Data reported in PMC4336329 (PLoS ONE, 2015).
# Out of some 310,000 compounds screened, about 14,000 (4.5%) showed an effect of 50% or more. Effects have a minus sign here. The entries come from a sample that favours strong results as a whole.
# Target: human ether-à-go-go-related gene (hERG) potassium channel (human, UniProt Q12809)
# Assay: primary screen, population patch clamp on CHO cells stably expressing hERG; higher = less effect of the substance
# 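Further: peak tail current of the secondary pulse compared with the same well before compound.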
# Chain of human ether-à-go-go-related gene (hERG) potassium channel (Q12809 whole entry, looked up): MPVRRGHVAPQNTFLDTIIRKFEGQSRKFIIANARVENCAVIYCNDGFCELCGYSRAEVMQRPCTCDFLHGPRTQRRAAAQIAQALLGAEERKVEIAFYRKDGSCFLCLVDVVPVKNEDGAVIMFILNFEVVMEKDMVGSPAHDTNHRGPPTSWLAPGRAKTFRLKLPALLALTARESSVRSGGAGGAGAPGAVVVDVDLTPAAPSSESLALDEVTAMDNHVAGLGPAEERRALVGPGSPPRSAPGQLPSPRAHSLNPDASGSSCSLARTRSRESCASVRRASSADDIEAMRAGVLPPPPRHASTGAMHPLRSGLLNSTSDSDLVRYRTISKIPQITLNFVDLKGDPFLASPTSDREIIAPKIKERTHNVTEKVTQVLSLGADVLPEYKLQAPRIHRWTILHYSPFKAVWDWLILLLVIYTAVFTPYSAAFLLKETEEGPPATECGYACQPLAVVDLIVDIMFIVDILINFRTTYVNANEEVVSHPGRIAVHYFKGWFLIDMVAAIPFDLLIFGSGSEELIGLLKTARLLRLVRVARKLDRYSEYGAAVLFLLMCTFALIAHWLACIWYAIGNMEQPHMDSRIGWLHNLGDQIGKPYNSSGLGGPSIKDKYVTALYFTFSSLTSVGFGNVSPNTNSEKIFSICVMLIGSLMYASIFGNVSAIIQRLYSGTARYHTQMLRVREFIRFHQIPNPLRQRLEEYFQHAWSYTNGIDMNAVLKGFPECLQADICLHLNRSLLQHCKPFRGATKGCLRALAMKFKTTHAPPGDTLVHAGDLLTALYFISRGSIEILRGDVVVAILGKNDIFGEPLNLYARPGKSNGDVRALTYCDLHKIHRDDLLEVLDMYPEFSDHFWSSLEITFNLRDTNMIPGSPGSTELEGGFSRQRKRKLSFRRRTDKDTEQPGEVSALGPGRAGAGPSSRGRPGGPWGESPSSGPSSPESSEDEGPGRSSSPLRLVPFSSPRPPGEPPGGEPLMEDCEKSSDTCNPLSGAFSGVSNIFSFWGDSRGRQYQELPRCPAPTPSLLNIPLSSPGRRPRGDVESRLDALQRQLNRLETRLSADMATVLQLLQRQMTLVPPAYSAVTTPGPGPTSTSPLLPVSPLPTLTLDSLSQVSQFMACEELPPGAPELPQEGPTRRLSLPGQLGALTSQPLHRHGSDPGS
row,Compound,"hERG current change (%, negative = inhibition) at 10uM"
1,COc1ccc(OC)c(/C=C/C(=O)OCC(=O)Nc2nnc(-c3ccccc3)o2)c1,-3.14%
2,O=C(NCc1ccco1)/C(=C/c1cccnc1)NC(=O)c1cccc(Br)c1,-59.6%
3,Cc1c(N=Cc2ccc(-c3ccc(Cl)cc3)o2)c(=O)n(-c2ccccc2)n1C,-15.3%
4,CCOC(=O)N1CCN(S(=O)(=O)c2ccc(C(=O)Nc3sc4c(c3C#N)CC(C)(C)NC4(C)C)cc2)CC1,14.6%
5,Cc1nc(N2CCC(C)CC2)c2oc3ccccc3c2n1,6.63%
6,Cn1c(/C(C#N)=C2/CCCCCN2)nc2ccccc21,-12.5%
7,CN(C)CCCOC(=O)c1ccccc1Cl.Cl,-0.792%
8,COc1ccc(C(=O)N2CCC(n3nnc4cc(F)ccc43)CC2)cc1OC,-61.6%
9,N#C/C(=C/c1cc(Br)cs1)C(=O)NCC1CCCO1 (centres unmarked),-14.8%
10,Cc1cc(=O)c2ccc3ccccc3c2[nH]1,7.45%
11,COc1ccccc1-c1ccc(=O)n(CC(=O)NC2CCc3ccccc32)n1 (centres unmarked),5.88%
12,CCCN(CCC)C(=O)/C=C/c1cccc([N+](=O)[O-])c1,-34.5%
13,Cl.O=C(NCCCn1ccnc1)c1ccc(S(=O)(=O)N2CCOCC2)cc1,8.09%
14,CC1CC(C)CN(S(=O)(=O)N2CCCC(C(=O)NCCCN3CCCCC3C)C2)C1 (centres unmarked),-9.36%
15,O=C(N/C(=C\c1cccs1)C(=O)N1CCOCC1)c1ccco1,0.17%
16,CC(C)C(=O)N1N=C(c2ccc(NS(C)(=O)=O)cc2)CC1c1cccs1 (centres unmarked),-68.7%
17,N#C/C(=C\c1cccnc1)c1ccc([N+](=O)[O-])cc1,-56.3%
18,Cl.OCCN(Cc1ccccc1)CC(O)COc1ccc(-c2ccccc2)cc1 (centres unmarked),-28.3%
19,COc1cccc(OC)c1C(=O)Nc1cc(C)on1,7.22%
20,NC(=O)c1cc([N+](=O)[O-])cc2c1C=Cc1ccccc1O2,2.92%

row,Compound,"hERG current change (%, negative = inhibition) at 10uM"
1,Cc1ccc(-c2nc(N)sc2C)cc1,-16.9%
2,COc1ccc(-c2nnc(N3CCCCC3)c3ccccc23)cc1,-47.3%
3,Cc1c(C(=O)N2CCN(S(C)(=O)=O)CC2)oc2ccccc12,3.49%
4,CC(C)Cc1nnc(NC(=O)CCC(=O)N2CC(C)CC(C)C2)s1 (centres unmarked),-50.8%
5,CN(C)c1ccc(NC(=O)CSc2nnc(-c3ccco3)c(-c3ccco3)n2)cc1,6.58%
6,COc1ccccc1-n1cnc2cc(NS(=O)(=O)c3ccc(Br)cc3)ccc21,-3.3%
7,O=C(N/C(=C/c1cccc([N+](=O)[O-])c1)C(=O)N1CCCCC1)c1cccs1,-7.23%
8,CCCCCCCSc1cc(OC)c(CCN(C)C)cc1OC.O=C(O)/C=C\C(=O)O,-64.3%
9,O=C(NCC(c1cccs1)N1CCOCC1)C1CCN(S(=O)(=O)c2c(Cl)cccc2Cl)CC1 (centres unmarked),-27.3%
10,COc1ccc(NC(=O)c2nc(C)n(-c3ccc([N+](=O)[O-])cc3)n2)cc1,-44.9%
11,CCN(CC(=O)NCc1ccc(Cl)cc1)C(=O)CSc1cccc(C(F)(F)F)c1,-23.3%
12,CCCN1CCN(c2nc(-c3cccs3)nc3ccccc23)CC1,-68.6%
13,CCCCN(CC)CCCNC(=O)C1CCN(c2ncnc3c2sc2cccc(F)c23)CC1,-70.3%
14,COc1ccccc1C(CNC(=O)C(C)(C)Oc1ccc(Cl)cc1)N1CCCC1 (centres unmarked),-45.1%
15,Cc1nnsc1S(=O)c1ccc(Br)cc1 (centres unmarked),-1.16%
16,N/C(=N\[N+](=O)[O-])N1CCN(C(=O)OC2CCCC2)CC1,19.4%
17,CC1C(=O)C(C)C(c2ccc([N+](=O)[O-])cc2)NC1c1ccc([N+](=O)[O-])cc1 (centres unmarked),-46%
18,O=C(O)/C=C/c1cnc2ccccc2n1,16.6%
19,COc1ccc(CN(C)C(=S)Nc2ccc(OC(F)F)cc2)cc1,-58.9%
20,CC(C)(C)[C@@H]1C=C(C(=O)N2CCN(Cc3ccc4c(c3)OCO4)CC2)O[C@H](OCc2ccc(CO)cc2)C1,-35%

row,Compound,"hERG current change (%, negative = inhibition) at 10uM"
1,O=C(NCCc1c[nH]c2ccccc12)/C(=C\c1cccnc1)NC(=O)c1ccccc1F,-58.5%
2,Cc1cc(N2CCN(S(=O)(=O)c3ccc(Cl)c(Cl)c3)CC2)c2ccccc2n1,-45.3%
3,c1ccc(CCNc2nc(-c3ccccn3)nc3ccccc23)cc1,-78.6%
4,O=C(Nc1ccc2c(c1)OCO2)c1cc(-c2ccncc2)nc2ccccc12,-3.22%
5,CCc1ccc2oc(=O)cc(CN3CCN(CCO)CC3)c2c1,-14.9%
6,CCn1ncc(CN2CCC(Oc3cc(C(=O)NC4CC4)ccc3OC)CC2)c1C,-21.5%
7,CC(=O)Nc1ccc(NC(=O)CSc2ccc3nnc(-c4ccccn4)n3n2)cc1,17.7%
8,N#Cc1c(N)sc2c1CCN(CCc1ccccc1)C2,-50.5%
9,O=C(c1ccc(NS(=O)(=O)c2cccc3cccnc23)cc1)N1CCCCC1,12%
10,O=C(N/C(=C/c1ccccc1)C(=O)N1CCOCC1)c1ccc([N+](=O)[O-])cc1,-64.2%
11,O=C(Cn1ncc2c3ccccc3n(Cc3cccc(Cl)c3)c2c1=O)N1CCC2(CC1)OCCO2,-69%
12,COc1ccc(NC(=O)CN2C(=O)C(C)Oc3ccc(C)cc32)cc1 (centres unmarked),3.11%
13,Cn1c(SCC(=O)Nc2ccc3[nH]c(=O)[nH]c3c2)nnc1-c1ccc(F)cc1,7.63%
14,Cc1ccc(NC(=O)Cn2nnc(-c3ccccc3NC(=O)c3cccs3)n2)cc1,21.7%
15,O=C(Nc1ccc(Cl)cc1)c1cc2c(cc1O)[nH]c1ccccc12,21%
16,CN(NC(=O)COc1ccccc1)C1=NS(=O)(=O)c2ccccc21,26.1%
17,COc1ccc(OC)c2sc(N3CCN(C(=O)c4ccc([N+](=O)[O-])s4)CC3)nc12,-41.9%
18,O=C(Nc1cccnc1)/C(N=Nc1c(Cl)cccc1Cl)=C(\O)c1ccccc1,18.8%
19,COc1cc(/C=C2\C(=O)ON=C2c2ccccc2)cc(Cl)c1O,-49.9%
